Compounds without any hit were thinned out: in the full panel of roughly 83,000, 20% have a hit.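 Cells were grown in 96-well plates and exposed to the test compound at a single concentration for 48 hours; results are reported as percent growth, with values below 10 considered active.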 A number with no mark means an inactive call. Activity calls are given as the source filed them.
test system: LOX IMVI melanoma; assay: NCI-60 one-dose screen, 48 h (100 = growth as untreated, 0 = no growth, -100 = all killed); conditions: 10 µM unless noted
Experimental: Growth inhibition of the LOX IMVI human tumor cell line is measured as a screen for anti-cancer activity. Cells are grown in 96 well plates and exposed to the test compound for 48 hours. Compounds are tested at a single concentration, which is 10^-5 M for most compounds. The reported endpoint is percent growth (GI% or GIPRCNT), where numbers from 0 - 100% represent growth inhibition, and numbers from -100% - 0 represent cell death. For example, a value of 40 represents 60% growth inhibition. A value of 0 means no net growth occurred over the course of the experiment. A value of -40 indicates 40% of cells at the beginning of the experiment died by the end of the experiment. A value of -100 means all cells are dead at the end of the experiment.
NCI-60 Human Tumor Cell Lines Screen was performed using the standard one-dose NCI protocol, which is described in more detail at https://dtp.cancer.gov/discovery_development/nci-60/default.htm.
Compounds with GIPRCNT values below 10 were considered active. Activity score was based on GIPRCNT using the following formula: […]
Score is 0 for GIPRCNT values of 100 or above, 50 for GIPRCNT values of 0, and 100 for GIPRCNT values of -100.

| SMILES | growth |
| --- | --- |
| CCCC(=O)OCC1OC(n2cnc3c(=S)nc(N)[nH]c32)C(OC(=O)CCC)C1OC(=O)CCC (stereo not given) | 12% |
| Fc1ccc(NCc2cn(-c3ccccc3)nc2-c2ccc(OCc3ccccc3)cc2)cc1Cl | 96.7% |
| Cn1nccc1Nc1nccc(-c2ccn([C@H](CO)c3ccc(Cl)c(F)c3)c(=O)c2)n1 | 58.5% |
| COc1ccc(-c2ccc3c(N4CCOC[C@@H]4C)nc(N4CCOC[C@@H]4C)nc3n2)cc1CO | 1.2% (active) |
| CC(C)c1ccc(/C=N/Nc2nc3ccccc3s2)cc1 | 89.1% |
| CC[C@H](Nc1ncnc2nc[nH]c12)c1nc2cccc(F)c2c(=O)n1-c1ccccc1 | 74.6% |
| c1cn2cc(-c3ccc4cn[nH]c4c3)nc(Nc3ccc(N4CCOCC4)cc3)c2n1 | 56.4% |
| C/C(=C(/c1ccc(Cl)cc1)c1ccc(OCCN2CCCCC2)cc1)c1ccccc1 | 59.9% |
| COc1ccc(-n2c(=O)c3ccccc3n(Cc3ccc(C(=O)NO)cc3)c2=O)cc1 | -71.5% (active) |
| CC1=CC2c3oc(-c4ccccc4)c(C(=O)c4ccccc4)c3CNC2C=C1 (stereo not given) | 86.2% |
| C=CC(=O)Nc1cc2c(Nc3ccc(F)c(Cl)c3)ncnc2cc1C#CC(C)(C)N1CCN(C)CC1 | -91.4% (active) |
| O=C(c1ccccc1)C(c1ccccc1)N1CCOCC1 (stereo not given) | 98.2% |
| CCc1cc2c(cc1N1CCC(N3CCOCC3)CC1)C(C)(C)c1[nH]c3cc(C#N)ccc3c1C2=O | -16.2% (active) |
| O=C(O)c1ccc2c(c1)nc(Nc1cccc(Cl)c1)c1ccncc12 | 7.77% (active) |
| Cc1cc([C@@H](C)Nc2ccccc2C(=O)O)c2nc(N3CCOCC3)cc(=O)n2c1 | 30.1% |
| COc1ccc(C(=O)c2cc(OC)c(OC)c(OC)c2)cc1/C=C/C(=O)c1ccc(F)cc1 | -56.5% (active) |
| COc1cc(N2CCC(N3CCN(C)CC3)CC2)ccc1Nc1ncnc(Nc2ccccc2S(=O)(=O)C(C)C)n1 | 103% |
| COC(=O)[C@]12CC[C@@H](C)[C@H](C)[C@@H]1C1=CC[C@@H]3[C@@]4(C)C[C@@H](OC(=O)/C=C/c5ccccc5)[C@H](O)[C@@](C)(CO)[C@@H]4[C@H](O)C[C@@]3(C)[C@]1(C)CC2 | -96.4% (active) |
| N#CC(C#N)=NO | 95.8% |
| CNC(=O)CN1CCC(Oc2cc3c(Nc4cccc(Cl)c4F)ncnc3cc2OC)CC1 | 37.7% |

| SMILES | growth |
| --- | --- |
| CCN1CCN(Cc2ccc(Cc3ncc(F)c(-c4cc(F)c5nc(C)n(C(C)C)c5c4)n3)nc2)CC1 | -80.4% (active) |
| COc1cc(-c2nc(C(=O)Nc3ccc(C)cc3)nn2-c2ccc(F)c(F)c2)cc(OC)c1OC | 99% |
| COc1ccc2c(c1)cn1c3ccc(O)cc3nc(N)c21 | 24.2% |
| O=C(Nc1cccc(Cl)c1)Nc1ncc(CCNc2ncnc3ccsc23)s1 | 16.4% |
| S=C(NCc1ccc2c(c1)OCO2)N1CCN(c2ncnc3c2oc2ccccc23)CC1 | 44.6% |
| O=C(Nc1ccc(N=Nc2ccccc2)cc1)c1cccc2ccccc12 | 64.4% |
| COc1ccc2c(CCC(c3ccccc3)c3ccccc3)c3[n+](cc2c1OC)CCc1cc2c(cc1-3)OCO2 | -58.5% (active) |
| Cc1nc2ccc(-n3ncc(C(=O)c4cc5ccccc5[nH]4)c3N)cc2[nH]1 | 14.8% |
| CCCCN1CCCC[C@@H]1C(=O)N[C@H](C(=O)N(C)[C@H](CCc1nc(C(=O)N[C@@H](Cc2ccccc2)C[C@H](C)C(=O)OC)cs1)C(C)C)C(C)C | 80% |
| Cn1ccnc1C(=O)/C=C/c1ccc(CC(=O)Nc2ccc(Br)cc2)cc1 | 7.81% (active) |
| C=CC(=O)Nc1cc(Nc2nccc(-c3cn(C)c4ccccc34)n2)c(OC)cc1N(C)CCN(C)C | -84.6% (active) |
| C=C1C(=O)O[C@H]2[C@H]1CC/C(Cn1cc(-c3cc(C)c(C)cc3C)nn1)=C\CC[C@@]1(C)O[C@@H]21 | -95% (active) |
| Cn1ccnc1C(=O)/C=C/c1ccc(CC(=O)Nc2ccc(S(F)(F)(F)(F)F)cc2)cc1 | -78.7% (active) |
| O=C1CC(c2ccc(Cl)cc2)c2ncn(-c3cccc(Cl)c3)c2N1 (stereo not given) | 47.5% |
| CC1(O)CCC2CC3OC3(C)CCC3OC3(C)C(O)CC1C2(C)C (stereo not given) | 93.7% |
| COc1cc(Nc2ncc(F)c(Nc3ccc4c(n3)N(COP(=O)(O)O)C(=O)C(C)(C)O4)n2)cc(OC)c1OC | -69% (active) |
| Cc1ccc(-c2cc3c(SCC(=O)Nc4cc(C(F)(F)F)ccc4Cl)nccn3n2)cc1 | -6.48% (active) |
| COc1cnc2c(c1)C(=O)c1c-2n(CCCN2CCC(N)CC2)c(=O)c2cc([N+](=O)[O-])ccc12 | 21.2% |
| Cc1ccc(C(=O)Nc2ccc(CN3CCN(C)CC3)c(C(F)(F)F)c2)cc1C#Cc1cnc2cccnn12 | -94% (active) |
| N#Cc1c(-c2ccc(C(F)(F)F)cc2)c(F)c(NCCC2CCC(O)C2)n2c1nc1ccccc12 (stereo not given) | 6.38% (active) |

— PubChem BioAssay (NCI)
